LYPLA2 counter – LYPLA2 inhibitors, primary screen, counter-screen for PME1 inhibitor project, biochemical, fluorescence polarization, FP-Rh probe ABPP | Acyl-protein thioesterase 2 (Homo sapiens), O95372 | recombinant LYPLA2 | inhibition, % at 5.9 µM | 320,000 tested, 0.38% active | AID 2177, 2009;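 active means inhibition above the screen-wide mean plus 3 SD, limit set per campaign, cut at about 26% in these data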
GSTO1 counter – inhibitors of recombinant GSTO1, primary screen, counter-screen for RBBP9 inhibitor project, biochemical, fluorescence polarization; Glutathione S-transferase omega-1 (Homo sapiens), P78417; activity-based probe fluorescence polarization; inhibition, % at 5.96 µM; 300,000 tested, 1.1% active; AID 1974, 2009;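 active means inhibition above the campaign mean inhibition plus 3 SD, cut at about 35% in these data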
EBNA-1 inh – EBNA-1 DNA-binding inhibitors, primary screen, biochemical, fluorescence polarization; 300,000 tested, 0.34% active; inhibition, % at 14.8 µM; AID 1950, 2009; in the data active means inhibition above about 28%
PAD4 FP inh – human PAD4 inhibitors, primary screen, biochemical, fluorescence polarization, 1536-well format | Protein-arginine deiminase type-4 (Homo sapiens), Q9UM07 | recombinant PAD4, RCA probe fluorescence polarization | inhibition, % at 6.36 µM | 330,000 tested, 0.41% active;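 active means percent inhibition above a cutoff equal to the mean of all tested compounds plus 3 SD, cut at about 15% in these data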
ZTA counter – ZTA (EBV) inhibition in EBNA-1 counter-screen. 320,000 tested, 0.15% active. AID 2234. inhibition, % at 11 µM. P03206. ZTA-DNA binding, fluorescence polarization; in the data active means inhibition above about 33%
Target sequence (P03206 whole entry, looked up): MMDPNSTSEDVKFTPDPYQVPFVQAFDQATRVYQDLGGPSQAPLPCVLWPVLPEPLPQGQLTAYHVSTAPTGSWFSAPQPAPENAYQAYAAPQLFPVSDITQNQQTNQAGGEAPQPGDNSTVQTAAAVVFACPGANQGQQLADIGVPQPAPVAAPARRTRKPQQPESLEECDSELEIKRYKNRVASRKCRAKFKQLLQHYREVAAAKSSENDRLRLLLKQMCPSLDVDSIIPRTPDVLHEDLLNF
LYPLA1 counter – LYPLA1 inhibitors, primary screen, counter-screen for PME1 inhibitor project, biochemical, fluorescence polarization, FP-Rh probe ABPP; Acyl-protein thioesterase 1 (Homo sapiens), O75608; inhibition, % at 5.9 µM; 320,000 tested, 0.16% active; AID 2174, 2009; recombinant LYPLA1;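 active means inhibition above the mean of all tested compounds plus 3 SD, set per campaign, cut at about 14% in these data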;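 further: inhibitors block serine hydrolase probe labeling of LYPLA1 so polarization falls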
Target sequence (O75608 whole entry, looked up): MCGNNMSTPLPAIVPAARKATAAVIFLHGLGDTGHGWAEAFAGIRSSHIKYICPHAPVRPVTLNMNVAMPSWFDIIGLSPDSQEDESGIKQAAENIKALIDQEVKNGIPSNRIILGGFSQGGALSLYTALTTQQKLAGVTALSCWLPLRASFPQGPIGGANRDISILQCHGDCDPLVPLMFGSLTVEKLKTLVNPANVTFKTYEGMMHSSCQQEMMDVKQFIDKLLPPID
PAD4 FP conf – human PAD4 inhibitors, confirmation, biochemical, fluorescence polarization | shares compounds with PAD4 FP inh | recombinant PAD4, RCA probe fluorescence polarization | inhibition, % at 6.36 µM | 1,200 tested, 28% active | AID 488796, 2010;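 active means mean inhibition across replicates above the hit cutoff set by the earlier primary screen, cut at about 15% in these data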;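 further: inhibitors block active-site labeling by the probe so polarization falls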
Each line names hits and unclear results; the compound was inactive in the other large screens (follow-up assays come after a bar, where shown). Only some compounds are listed: those with a hit (about 1.7% of all), similar ones and a draw of the others.

Cc1cc(C)n(-c2n[nH]c(=O)c3ccccc23)n1	none
CC(CN1c2ccccc2Sc2ccccc21)N(C)C (stereo not drawn)	none
Nc1nnc(-c2ccco2)s1	none
CCN(CC(=O)NCc1ccc(F)cc1)C(=O)c1ccc2c(c1)OCO2	none (no result: GSTO1 counter, EBNA-1 inh)
Cc1cccc(C2NS(=O)(=O)N=C2N)c1 (stereo not drawn)	none
CN(C)C(CNC(=O)c1cc2ccccc2o1)c1ccco1 (stereo not drawn)	PAD4 FP inh 88 (no result: LYPLA2 counter, GSTO1 counter, EBNA-1 inh, ZTA counter, LYPLA1 counter) | PAD4 FP conf inactive
c1ccc2[nH]c(CSc3ncnc4c3oc3ccccc34)nc2c1	none
NC(=O)C1CCN(c2ccc3c(c2)S(=O)(=O)c2ccccc2C3=O)CC1	none
CC(C)n1cnc2c(NCc3ccccc3)cc(N[C@H](C)CO)cc21	PAD4 FP inh 46 (no result: LYPLA2 counter, GSTO1 counter, EBNA-1 inh, ZTA counter, LYPLA1 counter) | PAD4 FP conf 32
CCC(COC)Oc1cc(NCc2ccccc2)c2ncn(C(C)C)c2c1 (stereo not drawn)	PAD4 FP inh 24 (no result: GSTO1 counter, EBNA-1 inh) | PAD4 FP conf inactive
Cc1nc[nH]c(=O)c1Br	none
COc1cc(/C=N/Nc2nncn2/N=C/c2ccc(O)c(OC)c2)ccc1O	PAD4 FP inh 43 | PAD4 FP conf inactive
CC(C)Cn1c(N)c(C(=O)COC(=O)c2cccn2C)c(=O)n(C)c1=O	none (no result: LYPLA2 counter, GSTO1 counter, EBNA-1 inh, ZTA counter, LYPLA1 counter)
Cc1ccc(-c2nc3sc(C#N)c(N)n3c(=O)c2C#N)cc1	GSTO1 counter 36, PAD4 FP inh 62 | PAD4 FP conf inactive
O=C(CCS(=O)(=O)Cc1ccccc1)N1CCN(c2ccc([N+](=O)[O-])cc2)CC1	none
O=C(CN1CCN(c2ccccn2)CC1)Nc1nc2ccccc2s1	PAD4 FP inh 18 | PAD4 FP conf inactive
Cc1nonc1OC(C)CNc1ccc([N+](=O)[O-])cc1 (stereo not drawn)	PAD4 FP inh 56 | PAD4 FP conf inactive
CCOC(=O)C1=C(C)NC(=O)C(C#N)C1c1ccco1 (stereo not drawn)	PAD4 FP inh 18 | PAD4 FP conf inactive
CC1CCN(c2ccc(/C=N\Nc3nncn3N)cc2[N+](=O)[O-])CC1	PAD4 FP inh 30 | PAD4 FP conf inactive
COc1cccc(C2=CC(c3ccc(OC)c(OC)c3)NC(=S)N2)c1 (stereo not drawn)	PAD4 FP inh 30 | PAD4 FP conf 56
O=C(NCCN1CCCC1)c1ccc(Cn2c(=S)[nH]c3cc4c(cc3c2=O)OCO4)cc1	none
CCN(CC)CCCN1C=C2C(=O)C(C)(OC(=O)C3CCCC3)C(=O)C=C2C=C1c1ccsc1 (stereo not drawn)	none
COc1ccc(C2=CC(c3ccc(OC)c(OC)c3)NC(=S)N2)cc1 (stereo not drawn)	PAD4 FP inh 49 | PAD4 FP conf 56
Cc1cc([N+](=O)[O-])nn1CCCC(=O)Nc1ccc2c(c1)OCO2	PAD4 FP inh 15 | PAD4 FP conf inactive
COCCCn1c(=S)[nH]c2c(sc3ccccc32)c1=O	PAD4 FP inh 18 | PAD4 FP conf inactive
CCOc1cc(/C=C2\C(=O)N(CCC#N)N=C2C)ccc1OCC(N)=O	GSTO1 counter 54, PAD4 FP inh 57 | PAD4 FP conf inactive
Cc1ccc(C(=O)Nc2nnc(CC(=O)N/N=C/c3ccncc3)s2)cc1	none
CC(C)CN1CC(COCc2ccccc2)Oc2ccccc2S1(=O)=O (stereo not drawn)	none (no result: LYPLA2 counter, GSTO1 counter, EBNA-1 inh, ZTA counter, LYPLA1 counter)
Cc1cc(OCC(=O)N2CCOCC2)ccc1[N+](=O)[O-]	none
CC(Sc1ccccc1)C(=O)NCCc1ccccc1 (stereo not drawn)	none
CCOC(=O)C(NC(=O)c1ccc(OC)cc1)(N1CCCC1=O)C(F)(F)F (stereo not drawn)	none
O=C(NC1CCCCC1)C(c1cccs1)N(CCCN1CCOCC1)C(=O)c1ccc(-c2ccccc2)[nH]1 (stereo not drawn)	PAD4 FP inh 63 | PAD4 FP conf inactive
COc1cc(/C=C2\C(=O)N(CCC#N)N=C2C)ccc1OCC(=O)Nc1ccccc1	GSTO1 counter 47, PAD4 FP inh 51 | PAD4 FP conf inactive
Cc1ccc2c(c1)cc(CN(Cc1cccs1)C(=O)c1ccco1)c1nnnn12	PAD4 FP inh 30 | PAD4 FP conf inactive
CN1CCN(C(=O)c2cccc(NS(=O)(=O)c3ccc(Br)cc3)c2)CC1	none (no result: GSTO1 counter, EBNA-1 inh)
CCc1ccc(CNc2ccc(N3CCN(C(C)=O)CC3)cc2)cc1	PAD4 FP inh 29 | PAD4 FP conf inactive
Cn1ncc2nc[nH]c(=O)c21	PAD4 FP inh 19 | PAD4 FP conf inactive
Cc1ccnc(Sc2ccc([N+](=O)[O-])cc2[N+](=O)[O-])n1	PAD4 FP inh 22 | PAD4 FP conf 24
Cc1ccc2c(c1)/C(=C/c1ccco1)C(=O)N2	none
CC1=NN(c2ccc(Cl)c(C(=O)O)c2)C(=O)C1	GSTO1 counter 72, PAD4 FP inh 36 | PAD4 FP conf inactive
COc1ccc(/C=C2\SC(=S)N(NS(=O)(=O)c3ccc(C)cc3)C2=O)c(OC)c1	none
CC1CCC(NC(=O)C2(C)CCC(=O)N2Cc2cccnc2)CC1 (stereo not drawn)	none
CC1=NN(c2ccc(C(=O)O)c(N)c2)C(=O)C1	GSTO1 counter 63, PAD4 FP inh 25 | PAD4 FP conf 17
COc1cc(/C=N\Nc2nncn2N)ccc1OC(C)=O	PAD4 FP inh 31 | PAD4 FP conf inactive
Cc1ccc(C2=Nc3ccccc3SC(c3cccc([N+](=O)[O-])c3)C2)cc1 (stereo not drawn)	PAD4 FP inh 18 | PAD4 FP conf inactive
CCOc1cc(/C=N/Nc2nnc(C)n2N)ccc1O	GSTO1 counter 37, PAD4 FP inh 50 | PAD4 FP conf inactive
O=C1CCCC(O)=C1N=Nc1c(Cl)cc(C(F)(F)F)cc1Cl	PAD4 FP inh 85 | PAD4 FP conf inactive
Cc1ccc2cc(CN(Cc3cccs3)C(=O)c3ccco3)c3nnnn3c2c1C	none
COc1ccc(OC)c(/C=N/Nc2nncn2/N=C/c2cc(OC)ccc2OC)c1	PAD4 FP inh 21 | PAD4 FP conf inactive
Cc1cc(=O)n(Cc2ccccc2)c(O)c1C#N	none
COc1ccc(C(=O)Nc2ccccc2C(=O)NC(Cc2ccc(O)cc2)C(=O)NNC(=O)c2ccc(C)cc2)cc1 (stereo not drawn)	none
Cc1noc(C)c1NC(=O)Nc1cccc2c1O[C@H](CN(C)C(=O)Nc1ccc(C(F)(F)F)cc1)[C@@H](C)CN([C@H](C)CO)C2=O	none (no result: LYPLA2 counter, GSTO1 counter, EBNA-1 inh, ZTA counter, LYPLA1 counter)
CC1(OC(=O)C2CCCC2)C(=O)C=C2C=C(c3ccsc3)N(Cc3ccccc3)C=C2C1=O (stereo not drawn)	none
COC(=O)CC1C(=O)NCCN1C(=O)c1ccc(Cl)cc1 (stereo not drawn)	none

Screening results: PubChem, The Scripps Research Institute Molecular Screening Center
